The source of these data is PubChem BioAssay (NCATS).

Assay [1] is described as follows: Cell Viability - Mesenchymal (AID 546).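 Also: cells exposed to compound for 40 hours before reading; 0% = DMSO only and -100% = 100 µM tamoxifen.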 In outline: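 Human renal mesenchymal cells (glomerulus-derived), 1000 cells/well, 5 hr 37 °C pre-incubation; compound 40 hr, 37 °C; CellTiter-Glo, 20 min RT; luminescence; AC50 via Hill equation.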
The nature of assay [2]: Cellular Toxicity (caspase-3) HepG2 (AID 654).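 Also: cells exposed to compound for 16 hours before reading; 0% = DMSO alone and 100% = caspase signal from 100 µM tamoxifen.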 A digest of the protocol: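 Caspase 3/7 activation in HepG2 is measured as rising luminescence after a 16 hr treatment at 37 °C. Values are scaled between DMSO basal and 100 uM tamoxifen, and AC50 is fitted with the Hill equation.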
The nature of assay [3]: Cellular Toxicity (caspase-3) HUV-EC-C (AID 656).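 Also: 0% = DMSO basal and 100% = 100 µM tamoxifen.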 A digest of the protocol:
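Luminescent Caspase-Glo 3/7 readout after 16 h, 37 °C compound exposure of HUV-EC-C endothelial cells, 1000 per well, complete medium. AC50 derived by Hill fitting, with DMSO as baseline and 100 uM tamoxifen as full activation.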

Assay [4] in a line: Cellular Toxicity (caspase-3) SHSY5Y (AID 657). In outline: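 Luminescent Caspase-Glo 3/7 read-out, 1 hr room temperature, follows 16 hours of compound treatment of SH-SY5Y cells at 37 °C. Normalization: DMSO basal, 10 uM staurosporine as 100%; AC50 values from Hill-equation concentration-response fits.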
Assay [5] in a line: Cellular Toxicity (caspase-3) MRC-5 (AID 659).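 Also: 0% = DMSO basal and 100% = 10 µM staurosporine.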 A digest of the protocol: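 MRC-5 fibroblasts, 1500/well; 16 h cpd, 37 °C; Caspase-Glo 3/7, 1 h RT; lumi read. Norm: DMSO = 0%, 10 uM staurosporine = 100%. Hill-fit AC50 from qHTS conc-response.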
Assay [6] is described as follows: Cellular Toxicity (caspase-3) Mesangial (AID 660).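 Also: combined caspase 3 and 7 activity read by Caspase-Glo luminescence; cells exposed to compound for 16 h before the caspase read.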 In outline: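 Seed cells derived from normal human renal glomeruli, incubate 5 h, add compounds across concentrations and incubate 16 h at 37 °C. Caspase 3/7 activation is then quantified by luciferase light, with AC50 derived by Hill modeling.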
Assay [7] in a line: MultiTox-Fluor Cytotoxicity Assay - LYMP1-001 - Live Cells (AID 947).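 Also: 0% = DMSO only and full inhibition = tetraoctylammonium bromide control.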
A short description of assay [8]: Cell Viability - LYMP1-002 - Assay at 16 hr (AID 948).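 Also: 0% = DMSO alone and full effect = 92 µM tetraoctylammonium bromide.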 In outline: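 ATP luminescence (CellTiter-Glo) was measured after 16 hr compound exposure at 37 C of 2500 lymphoblastoid LYMP1-002 cells per well. Concentration-response curves were fitted with the Hill equation to give AC50.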
The nature of assay [9]: MultiTox-Fluor Cytotoxicity Assay - LYMP1-002 - Live Cells (AID 955). Also: % is scaled to controls: 0 for no effect and ±100 for the full control effect. A digest of the protocol:
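Cells were seeded at 2500 per well and incubated 5 hr. Compounds were then added for 16 hr at 37 C, followed by MultiTox-Fluor reagent for 60 min at room temperature and fluorescence reading of viable-cell protease signal.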

Assay [10] can be described thus: MultiTox-Fluor Cytotoxicity Assay - LYMP1-003 - Dead Cells (AID 961).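 Also: 0% = DMSO and 100% = tetraoctylammonium bromide; nearly all actives have a fitted effect of over 70% in size.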 A digest of the protocol: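 LYMP1-003 human lymphoblastoid cells (2500/well) exposed to compound 16 h at 37 C in complete medium; dead-cell protease read with bis-AAF-R110 fluorescence (Ex/Em 485/520) after 60 min at room temperature. Normalized to DMSO and 15 uM tetraoctylammonium bromide; AC50 from Hill fit.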

Assay [11] concerns the target Thyroid hormone receptor beta (Homo sapiens) (UniProt P10828). Briefly: qHTS assay for small molecule agonists of thyroid hormone receptor beta signaling (AID 588545; calls by dose curve). A digest of the protocol:
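Agonist activity was read as beta-lactamase CCF4 fluorescence (405 ex, 460/530 em), scaled between DMSO (0%) and 10 nM T3 (100%), then Hill-fitted for EC50 and efficacy. HEK 293 TR-UAS-bla cells in 2% charcoal/dextran FBS medium were exposed 18 h at 37 C.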

Assay [12] in a line: qHTS assay for small molecule antagonists of retinoid X receptor alpha signaling (AID 588546; active = well fitted inhibition curve with a large enough effect in the signal ratio, with a control signal flat, not every such curve was filed as active; the % refers to the signal ratio;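 also: cells stimulated with 9-cis-retinoic acid as agonist; % is scaled to controls: 0 for no effect and ±100 for the full control effect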). The following applies: HEK293T RXRa-UAS-bla, beta-lactamase ratio, antagonist mode; measured here: W530 green channel, cytotoxicity proxy. A digest of the protocol:
(§1)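 Beta-lactamase reporter inhibition, read as CCF4 fluorescence ratio (ex 405, em 460/530 nm) after 2 h at RT. HEK293T UAS-bla cells, 2500/well, were stimulated with 9-cis-RA at 500 or 100 nM final alongside test compound for 18 h at 37 C.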
(In qHTS, concentration-response curves come from the screen itself.)

The target in assay [13] is Retinoic acid receptor RXR-alpha (Homo sapiens) (UniProt P19793). Described as above. The settings on record: HEK293T RXRa-UAS-bla, beta-lactamase ratio, antagonist mode. In outline:
as §1

The target of assay [14] is Thyroid hormone receptor beta (Homo sapiens) (UniProt P10828). Briefly: qHTS assay for small molecule antagonists of thyroid hormone receptor beta signaling (AID 588547; active = well fitted inhibition curve with a large enough effect in the signal ratio, with a control signal flat, not every such curve was filed as active; the % refers to the signal ratio;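 also: cells stimulated with 0.4 nM T3 agonist during compound exposure; series mostly up to about 77 µM; % is scaled to controls: 0 for no effect and ±100 for the full control effect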). The settings on record: TR-UAS-bla HEK293, beta-lactamase ratio, antagonist mode, 18 h. A digest of the protocol: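 TR-UAS-bla GripTite HEK293 cells in 2% charcoal/dextran FBS medium; compounds 0.59 nM to 92 uM with T3 at 0.4nM final, 18 h at 37 C. Beta-lactamase read by CCF4 fluorescence (460/530 nm); Hill fits gave IC50 and efficacy.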
Chain of Thyroid hormone receptor beta (Homo sapiens) (P10828 whole entry, looked up): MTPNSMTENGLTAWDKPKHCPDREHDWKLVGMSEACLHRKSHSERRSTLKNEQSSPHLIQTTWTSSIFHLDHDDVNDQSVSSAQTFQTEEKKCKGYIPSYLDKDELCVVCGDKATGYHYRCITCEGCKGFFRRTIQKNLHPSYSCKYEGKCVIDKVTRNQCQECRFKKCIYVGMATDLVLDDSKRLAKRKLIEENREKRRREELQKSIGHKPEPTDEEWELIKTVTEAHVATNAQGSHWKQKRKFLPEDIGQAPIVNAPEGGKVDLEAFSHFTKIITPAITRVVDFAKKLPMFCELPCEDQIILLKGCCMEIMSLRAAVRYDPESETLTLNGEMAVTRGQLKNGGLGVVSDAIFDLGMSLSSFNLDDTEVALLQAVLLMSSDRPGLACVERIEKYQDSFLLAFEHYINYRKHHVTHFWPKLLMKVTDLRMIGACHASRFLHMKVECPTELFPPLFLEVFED

The target of assay [15] is Peroxisome proliferator-activated receptor alpha (Homo sapiens) (UniProt Q07869). Kind of assay: qHTS assay for small molecule agonists of the peroxisome proliferator-activated receptor alpha (PPARalpha) signaling pathway (AID 651778). Also: % of control where 0% means no effect. The following applies: PathHunter PPARalpha complementation, chemiluminescence, 6 h; stronger effect = higher value. In outline:
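Enzyme-fragment complementation assay in which ligand-bound PPARalpha translocates and forms an active enzyme that generates chemiluminescence. Cells were plated overnight, exposed to compound for 6 hr at 37 C, and then given detection reagent for 60 min at room temperature.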

Assay [16] can be described thus: qHTS assay for small molecule agonists of the antioxidant response element (ARE) signaling pathway measured by Nrf2-dependant transcriptional activity (AID 720636; active = well fitted curve in the direction sought with a large enough effect in the repeat runs; an effect the other way counts as inactive or inconclusive; also: % of control where 0% means no effect). A digest of the protocol:
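Nrf2-dependent transcription read as ONE-Glo luciferase signal from ARE-luc HepG2 reporter cells after 16 hr compound treatment at 37 C, 5% CO2, in assay medium with 1% dialyzed FBS.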

Assay [17] is described as follows: qHTS assay for small molecule antagonists of the retinoid-related orphan receptor gamma (ROR-gamma) signaling pathway - cell viability counter screen (AID 720652; active = well fitted curve in the direction sought with a large enough effect in the repeat runs; an effect the other way counts as inactive or inconclusive;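 also: CHO reporter cells with doxycycline-induced ROR-gamma expression; series mostly up to about 92 µM; compound exposure lasted 16 hr before ATP read; % is scaled to controls: 0 for no effect and ±100 for the full control effect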). A digest of the protocol:
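Steps: seed CHO cells bearing TET-inducible ROR and ROR response element-luciferase; rest 5 hr at 37 C; add compound, then doxycycline; incubate 16 hr; add CellTiter-Glo and read luminescence as ATP-based viability.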

Assay [18] in a line: qHTS assay for small molecule agonists of the antioxidant response element (ARE) signaling pathway measured by Nrf2-dependant transcriptional activity - cell viability counter screen (AID 720653; active = well fitted curve in the direction sought with a large enough effect in the repeat runs; an effect the other way counts as inactive or inconclusive; also: % is scaled to controls: 0 for no effect and ±100 for the full control effect). The following applies: ARE-bla HepG2 viability, CellTiter-Glo ATP luminescence, 16 h; stronger effect = lower value. A digest of the protocol:
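ARE-bla HepG2 cells treated with compounds for 16 h at 37C; this counter screen measures viability as intracellular ATP by CellTiter-Glo luminescence after 30 min at room temperature.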

A short description of assay [19]: qHTS assay for cell viability of HEK293 cells (AID 743288). Also: % is scaled to controls: 0 for no effect and ±100 for the full control effect; nearly all actives have a fitted effect of over 50% in size. The following applies: ATP luminescence (CellTiter-Glo), 18 h; max response: stronger effect = lower value. In outline:
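Readout is luciferase-coupled ATP content (CellTiter-Glo luminescence, 30 min room temperature) as a measure of metabolically competent cells. Parental HEK293 cells were plated 5 h or more before compound addition, then treated 18 h at 37 C.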

Assay [20] is described as follows: qHTS assay for cell viability of the p53RE-bla HCT-116 cell line (AID 743292). Also: % is scaled to controls: 0 for no effect and ±100 for the full control effect; nearly all actives have a fitted effect of over 55% in size. A digest of the protocol: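 ATP-based luminescent viability (CellTiter-Glo, 30 min RT) after 16 h compound treatment at 37 C of p53RE-bla HCT-116 cells, seeded at 4,000 cells/well and rested 5 h before dosing.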

Values joined by “and” are separate entries in the source; they are usually repeats but may differ in a detail not shown here. Equal values may be shown once. Inconclusive results are not listed. Active and inactive are the calls of the source. Unless noted, calls follow the shape of the dose curve; as a rule, active = well fitted curve in the direction sought with a large enough effect; inconclusive = small, poorly fitted or top-dose-only effect, or another doubt; inactive = no such curve, though single readings can be large; an effect the other way counts as inactive or inconclusive.

Chain of Retinoic acid receptor RXR-alpha (Homo sapiens) (P19793 whole entry, looked up): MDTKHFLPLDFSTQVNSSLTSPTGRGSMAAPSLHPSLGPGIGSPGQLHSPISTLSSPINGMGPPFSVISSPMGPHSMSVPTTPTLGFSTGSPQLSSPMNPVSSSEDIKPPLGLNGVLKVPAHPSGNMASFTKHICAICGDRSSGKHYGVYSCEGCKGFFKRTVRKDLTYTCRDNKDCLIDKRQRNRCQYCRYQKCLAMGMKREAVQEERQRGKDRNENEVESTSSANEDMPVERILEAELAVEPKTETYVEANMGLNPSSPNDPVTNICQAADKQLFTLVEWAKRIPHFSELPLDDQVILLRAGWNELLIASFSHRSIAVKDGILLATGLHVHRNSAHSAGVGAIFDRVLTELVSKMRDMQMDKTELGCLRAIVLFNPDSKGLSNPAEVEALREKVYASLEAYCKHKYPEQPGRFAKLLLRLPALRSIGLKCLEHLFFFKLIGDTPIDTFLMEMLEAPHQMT
Chain of Peroxisome proliferator-activated receptor alpha (Homo sapiens) (Q07869 whole entry, looked up, the tested form may be a part): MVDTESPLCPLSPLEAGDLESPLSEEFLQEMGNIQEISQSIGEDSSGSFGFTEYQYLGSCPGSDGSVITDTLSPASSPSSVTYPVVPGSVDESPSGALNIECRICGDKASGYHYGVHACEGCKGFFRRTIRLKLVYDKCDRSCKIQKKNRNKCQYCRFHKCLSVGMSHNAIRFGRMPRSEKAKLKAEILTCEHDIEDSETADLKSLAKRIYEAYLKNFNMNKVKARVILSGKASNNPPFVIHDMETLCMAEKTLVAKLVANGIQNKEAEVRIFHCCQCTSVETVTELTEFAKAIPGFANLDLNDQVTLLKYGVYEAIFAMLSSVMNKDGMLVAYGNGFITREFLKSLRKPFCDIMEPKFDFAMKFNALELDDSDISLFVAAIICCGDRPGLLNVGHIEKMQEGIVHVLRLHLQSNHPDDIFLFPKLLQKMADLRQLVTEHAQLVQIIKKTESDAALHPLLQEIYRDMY

For the molecule `c1ccc2c(c1)CCCC2`, the call in assay [1], in [2], in assay [3], in assay [4], in assay [5] and in assay [6] was inactive. Also, the result in assay [9], in assay [11] and in assay [16] was inactive. In addition, the Potency result in assay [7], in assay [8], in assay [10], in assay [17] and in [20] was “inactive” throughout. Further, the max response in [12] was -8.06%; in [13], 7.45% (inactive); in assay [15] it was -0.424% (inactive); in assay [18], -5.84% (inactive); in [19] it was -7.83% (inactive). In addition, the activity change % (negative = inhibition) in [14] is 3.81% (inactive).
On to `O=NN(c1ccccc1)c1ccccc1`, for which the call in assay [1], in assay [2], in [3], in [4], in assay [5] and in [6] was inactive. Also, the molecule was called inactive in assay [9], in assay [11] and in assay [16]. The Potency entry in assay [7], in [8], in [10], in [17] and in assay [20] was “inactive” each time. Moreover, the max response in assay [12] was -5.84% and -1.3%; in [13], -2.47% (inactive) and 4.6% (inactive); in assay [15], 3.69% (inactive) and -0.619% (inactive); in assay [18] it was -4.67% (inactive) and 8.95% (inactive); in [19] it was -0.72% (inactive) and 1.61% (inactive). Further, the activity change % (negative = inhibition) in [14] is -20.2% (inactive) and 4.93% (inactive).
Consider `CCCCOCCOP(=O)(OCCOCCCC)OCCOCCCC`, for which the outcome in [1], in [2], in assay [3], in assay [4], in assay [5] and in [6] was inactive. Besides, the result in assay [9], in assay [11] and in [16] was inactive. The Potency result in assay [7], in [8], in assay [10], in assay [17] and in assay [20] was “inactive” each time. For the same molecule, the max response in [12] is 2.76% and -5.2%; in [13] it was -9.74% (inactive) and -1.56% (inactive); in assay [15] it was 5.47% (inactive) and -1.69% (inactive); in [18] it was -2.06% (inactive) and 1.41% (inactive); in [19], -5.77% (inactive) and -12.8% (inactive). Moreover, in assay [14], the activity change % (negative = inhibition) is -2.2% (inactive) and -9.56% (inactive).
`C=CC(=C)C`: the molecule was called inactive in assay [1], in assay [2], in [3], in [4], in assay [5] and in assay [6]. For the same molecule, the molecule was called inactive in assay [9], in assay [11] and in assay [16]. The Potency result in assay [7], in assay [8], in assay [10], in [17] and in [20] was “inactive” throughout. Moreover, the max response was -1.77% in assay [12]; -0.537% (inactive) in assay [13]; 4.78% (inactive) in assay [15]; -2.67% (inactive) in [18]; 2.66% (inactive) in assay [19]. Further, in assay [14], the activity change % (negative = inhibition) was 3.52% (inactive).
Turning to `CCSC(=O)Cl`, the result in assay [1], in assay [2], in assay [3], in assay [4], in [5] and in [6] was inactive. Further, the molecule was called inactive in assay [9], in assay [11] and in assay [16]. The Potency entry in [7], in [8], in assay [10], in [17] and in assay [20] was “inactive” throughout. In addition, the max response in assay [12] is -5.71%; in assay [13], 1.25% (inactive); in [15] it was 0.356% (inactive); in [18], 0.254% (inactive); in assay [19], -2.01% (inactive). Besides, the activity change % (negative = inhibition) in assay [14] is -1.08% (inactive).
